Sampled rows, rich in hits. Any-hit rate of the full collection: about 14%.
A350 fluor: A350 region autofluorescence | AID 590 | max dye-equivalent concentration, M | actives 11% (n = 59,000) | Compound autofluorescence, 340/450 nm, Alexa 350 dye-equivalents; stronger effect = higher value; in the data active means max dye-equivalent concentration above about 10 nM; inconclusive means mostly about 1.1 nM to 9.6 nM
HSD17B inhib: HSD17B dehydrogenase inhibition. recombinant HSD17B10, NADH fluorescence kinetic. Potency, µM (series often up to 57.1 µM), most hits filed as inhibitors. actives 7.6% (n = 75,000). AID 893;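 further: the protocol describes HADH2 (HSD17B10) and not the HSD17B4 of the title; nearly all actives have a fitted effect of over 70% in size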
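His-tagged E. coli-expressed HADH2 at 20 nM in 100 mM Tris-HCl pH 9.0 with 0.01 % Tween-20, preincubated 15 min with compound at room temperature. Reaction with 1 mM NAD+ and 90 uM beta-hydroxybutyryl coenzyme A; NADH fluorescence (360/450 nm) read kinetically over 4 min, last minus first point.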
CRE-bla Fsk: alters forskolin-stimulated CRE reporter signaling in CHO cells; CHO CRE-bla reporter (cAMP response element driving beta-lactamase), forskolin EC10, beta-lactamase ratio; Potency, µM (series often up to 38.2 µM), usual class: activators; actives 2.5% (n = 71,000); active means well fitted activation curve with a large enough effect in the signal ratio, with a control signal flat, not every such curve was filed as active; inconclusive means small, poorly fitted or top-dose-only effect, or effect the other way, or a change in a side signal; the % refers to the signal ratio
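Using CellSensor CRE-bla CHO cells in Opti-MEM with 0.5% dialyzed FBS, compounds were titrated with EC10 NKH 477 for 3 h at 37 °C. CCF4 ratio (460/530 nm) gave %Activity; AC50 derived.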
AID923: qHTS Assay for Allosteric/Competitive Inhibitors of Caspase-1: Spectroscopic Profiling in AFC Spectral Region; Potency, µM (top dose mostly 57.5 µM), most hits filed as activators; compound fluorescence, AFC spectral region (405/520 nm); actives 1.1% (n = 75,000)
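Titrations up to 57 uM read every 20 sec for 3 min (405/520 nm) with 50 nM caspase 1 and 5 uM Ac-WEHD-AFC, pH 7.5 HEPES buffer. Fluorescence-vs-time intercept gave baseline, scaled against on-plate AFC standard.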
4MU fluor: compounds fluorescent in 4-MU spectral region; compound autofluorescence, 340/450 nm, 4-MU equivalents; stronger effect = higher value; max dye-equivalent concentration, M; actives 11% (n = 59,000); in the data active means max dye-equivalent concentration above about 10 nM; inconclusive means mostly about 1.1 nM to 9.6 nM
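Compounds in 100 mM Tris, pH 8.0, incubated 15 min at room temperature, then fluorescence read at 340 nm excitation/450 nm emission. Signal converted to 4-MU dye-equivalent concentration using an on-plate six-point 4-MU standard curve.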
HADH2 inhib: HADH2 (human) dehydrogenase inhibition; actives 3.4% (n = 73,000); Q99714; recombinant HADH2, NADH fluorescence, beta-hydroxybutyryl-CoA; Potency, µM (top dose mostly 57.1 µM), most hits filed as inhibitors; further: nearly all actives have a fitted effect of over 60% in size
Target sequence (Q99714 whole entry, looked up, one chain of several): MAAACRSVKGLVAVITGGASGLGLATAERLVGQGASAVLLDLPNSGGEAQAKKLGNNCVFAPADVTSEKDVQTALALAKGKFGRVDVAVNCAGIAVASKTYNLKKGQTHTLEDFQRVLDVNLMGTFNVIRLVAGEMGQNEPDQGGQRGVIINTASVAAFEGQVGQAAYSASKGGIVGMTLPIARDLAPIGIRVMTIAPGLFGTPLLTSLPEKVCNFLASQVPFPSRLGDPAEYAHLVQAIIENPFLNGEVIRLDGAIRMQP
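Buffer 100 mM Tris-HCl pH 9.0/0.01% Tween-20; HADH2 20 nM; NAD+ 1 mM; beta-hydroxybutyryl-CoA 90 uM (all final). 15 min cpd preincubation, RT.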
A number is an active result; 0 = inactive; ? = inconclusive; - = no result given; [ ] = dose if it differs, or a comment. Unless noted, the call rests on the fitted dose curve; in most records, active means well fitted curve in the direction sought with a large enough effect; inconclusive means small, poorly fitted or top-dose-only effect, or another doubt; inactive means no such curve, though single readings can be large; an effect the other way counts as inactive or inconclusive.

SMILES	A350 fluor	HSD17B inhib	CRE-bla Fsk	AID923	4MU fluor	HADH2 inhib
COc1ccc(N(C)C(=O)CCC(=O)Nc2ccc3nc(N4CCOCC4)cc(C)c3c2)c(OC)c1	4.88e-07M	25.1µM	?	0	5.28e-07M	25.1µM
CCOc1ccc(OCCSc2nnnn2C2CCCCC2)cc1	0	0	0	0	0	0
O=C(NCc1ccco1)c1cc2ccccc2c(=O)o1	?	25.1µM	?	0	?	?
c1cc2c(cc1-c1cnc3n1CCC3)OCCO2	0	32µM	?	0	0	0
C=CCn1c(=O)c2ccccc2n2c(SCC(=O)Nc3cc(C)on3)nnc12	0	0	?	0	0	0
COc1ccc(C(=O)N2CCC[C@@]3(CCN(c4cccc(-c5ccccc5)c4)C3)C2)cc1	?	0	0	0	?	0
CCC1=C2CC[C@H]3C(=O)N(CC)C(=O)[C@H]3[C@H]2[C@@]2(Cc3ccccc3)C(=O)N(CC3CC3)C(=O)N2C1=O	-	0	-	0	-	-
O=C(NCCCN1CCN(c2ccccc2)CC1)Nc1ccccc1C(F)(F)F	0	0	0	0	0	0
c1ccc(CCCNc2ncnc3nc[nH]c23)cc1	-	32µM	7.9µM	0	-	0
Clc1ccc(C2[C@H]3CN(Cc4cccnc4)[C@H](c4ccccc4)C34CC2(c2cccnc2)C4)cn1 (stereo partly specified)	-	0	-	0	-	-
CO/N=C(\C)CCN1CCCCc2nc(C)c(C)cc21	-	0[11.4 µM]	-	0[11.5 µM]	-	0[11.4 µM]
CC(=O)OCC(=O)NCc1ccc2c(c1)OCO2	0	0	?	0	0	0
COc1ccc(-c2nc(SC)n(C)c(=O)c2C#N)cc1OC	2.78e-08M	?	?	0	3.37e-08M	0
Cc1ccnc2ccc(-c3nc4ccccc4o3)cc12	3.3e-08M	25µM	?	0	2.5e-08M	0
CCSc1nc2cc(C(=O)OC)ccc2c(=O)n1CC	1.5e-08M	?	?	0	1.4e-08M	0
CN(C)c1ccc(CN(C(=O)C2COc3ccccc3O2)C2CCS(=O)(=O)C2)cc1 (stereo unspecified)	?	0	0	0	3.3e-08M	0
CC(C)Oc1cc(O)c2c(c1)OCC=C2CCC(=O)O	1.2e-08M	0[11.4 µM]	0[7.6 µM]	0[11.5 µM]	1.2e-08M	0[11.4 µM]
c1cc(-c2nc3ccccc3o2)nc(-c2nc3ccccc3o2)c1	0	0	0	0	0	0
O=C(Nc1cccc2ccccc12)OC1C=CS(=O)(=O)C1 (stereo unspecified)	0	32µM	?	0	0	0
CC(=O)Nc1cc2nn(-c3ccccc3)nc2cc1Cl	4.98e-08M	12.6µM	0	0	6.03e-08M	0
O=C(Cn1cc2c(n1)CCCCC2)Nc1ccc(F)cc1F	-	0	0	0	-	0
Cc1cccc(NC(=O)Cn2cnc3c(cnn3-c3ccc(F)cc3)c2=O)c1C	-	0	0	0	-	0
O=C1c2sc3nc4ccccc4n3c2C(=O)N1c1ccccc1Cl	0	0	0	0	0	7.94µM
Cc1ccccc1OCCCN1C(=O)C(=O)c2cccc(C)c21	-	15.8µM	?	0	-	0
N#CC1=C(N)SC2(CCCCC2)SC1c1ccccc1 (stereo unspecified)	0	20µM	0	0	0	13µM
SMILES	A350 fluor	HSD17B inhib	CRE-bla Fsk	AID923	4MU fluor	HADH2 inhib
CCOC(=O)N/N=C1/C[C@@H](O)[C@@H](O)[C@@H]2[C@@H]3C(=O)N(C[C@@H]4CCCO4)C(=O)[C@H]3CC[C@@H]12	-	0[11.4 µM]	-	0[11.5 µM]	-	0[11.4 µM]
O=C(Nc1cc2nn(-c3ccccc3)nc2cc1Cl)c1ccco1	1.67e-07M	?	0	0	1.93e-07M	31.6µM
c1ccc2nc(-c3nc4ccccc4o3)ccc2c1	3.4e-08M	16µM	0	0	3.5e-08M	?
COc1ccc(N(Cc2cc3cc(OC)ccc3[nH]c2=O)C(=O)C2CCCO2)cc1 (stereo unspecified)	6.2e-07M	32µM	?	0	4.6e-07M	?
O=C(Nc1cccc(F)c1)N1CCC2(CC1)CCN(C(=O)c1ccncc1)CC2	0	0	0	0	0	0
Cc1ccc(-c2nsc3c(N4CCC(C(N)=O)CC4)ncnc23)cc1	6.9e-08M	0	0	0	7.2e-08M	0
CC(=O)Nc1cccc(Oc2nc(C)cc(C)c2C#N)c1	-	0	0	0	-	0
O=C(CSc1ncn[nH]1)Nc1ccc(Br)cc1F	?	0	0	0	0	0
O=C(O)[C@H](Cc1ccccc1)N1C(=O)c2ccccc2C1=O	?	0[11.4 µM]	0[7.6 µM]	0[11.5 µM]	?	0[11.4 µM]
COc1ccc(NC(=O)CCN2C(=O)C3CC=C(Cl)CC3C2=O)cc1 (stereo unspecified)	-	0	0	0	-	0
O=C(NCCCN1CCCC1)Nc1cccc2ccccc12	0	31.6µM	0	0	0	0
COc1ccccc1NC(=O)CSc1nc2nc(C)cc(C)c2c(=O)[nH]1	0	0	10µM	0	0	0
O=C(NCCCN1CCCC1=O)Nc1ccc(Cl)cc1	0	0	0	0	0	0
CC(=O)OC1C[C@]2(C)[C@@H](CC(O)C3[C@]4(C)CCC(O)C(C)[C@@H]4CC[C@]32C)/C1=C(/CCC=C(C)C)C(=O)O (stereo partly specified)	-	0	-	0	-	-
CCN1CCN(c2cc(C)c3cc(NC(=O)c4cnccn4)ccc3n2)CC1	-	0	0	0	-	0
O=C(c1ccccc1)c1ccc(C(=O)N2CCN(c3ccc(F)cc3)CC2)o1	-	0	0	0	-	0
COCC(=O)N1CCC[C@@]2(CCN(C(=O)Nc3cccc(F)c3)C2)C1	0	0	0	0	0	0
O=C1CCCN1CCCNc1ncnc2c1[nH]c1ccc(Cl)cc12	?	32µM	1µM	0	?	0
Cn1c(=O)c2c(-c3ccccc3)n(Cc3ccccn3)cc2n(C)c1=O	4.9e-08M	0	0	0	4e-08M	0
Cc1ccc2[nH]c(=O)c(CN(CC3CCCO3)C(=O)c3ccncc3)cc2c1 (stereo unspecified)	?	?	?	0	?	0
O=C(CN1CCC2(CC1)OCCO2)c1ccc2cc[nH]c2c1	6.74e-08M	25.1µM	?	0	5.14e-08M	0
O=c1[nH]c(NCc2ccccc2)nc2c1CCCC2	?	0	0	0	?	0
NC(=O)c1ccccc1NS(=O)(=O)Cc1ccccc1	-	32µM	0	0	-	10µM
O=C(CCn1c(=S)[nH]c2ccccc2c1=O)N1CCN(c2ccccn2)CC1	0	0	?	0	0	0
CCC(C)NS(=O)(=O)c1ccc(S(=O)(=O)Nc2cc3c(cc2C(C)=O)OCO3)cc1 (stereo unspecified)	?	0	0	0	?	0

Compound activity deposited in PubChem BioAssay by National Center for Advancing Translational Sciences (NCATS).
